Test results reported in ChEMBL document CHEMBL3433997, “St. Jude Leishmania screening dataset” (2016).

Assays:
Format in all cases: functional
[1] = molecular target: Solute carrier family 2, facilitated glucose transporter member 1 (Homo sapiens) (UniProt P11166); assay: ST_JUDE_LEISH: Cytotoxicity at 2uM final concentration against transgenic Leishmania Mexicana promastigotes LmGLUT1 that are glucose transport deficient and complemented with the human glucose transporter GLUT1. Activity is measured by DNA content using SYBR green in vitro
[2] = molecular target: Hexose transporter 1 (Plasmodium falciparum) (UniProt O97467); assay: ST_JUDE_LEISH: Cytotoxicity at 2uM final concentration against transgenic Leishmania Mexicana promastigotes LmPfHT that are glucose transport deficient and complemented with the Plasmodium falciparum hexose transporter. Activity is measured by DNA content using SYBR green in vitro
[3] = molecular target: Glucose transporter (Leishmania mexicana) (UniProt O61059); assay: ST_JUDE_LEISH: Cytotoxicity at 2uM final concentration against transgenic Leishmania Mexicana promastigotes LmGT2 that are glucose transport deficient and complemented with the L. Mexicana glucose transporter 2. Activity is measured by DNA content using SYBR green in vitro

Sequence of Solute carrier family 2, facilitated glucose transporter member 1 (Homo sapiens) (P11166 whole entry): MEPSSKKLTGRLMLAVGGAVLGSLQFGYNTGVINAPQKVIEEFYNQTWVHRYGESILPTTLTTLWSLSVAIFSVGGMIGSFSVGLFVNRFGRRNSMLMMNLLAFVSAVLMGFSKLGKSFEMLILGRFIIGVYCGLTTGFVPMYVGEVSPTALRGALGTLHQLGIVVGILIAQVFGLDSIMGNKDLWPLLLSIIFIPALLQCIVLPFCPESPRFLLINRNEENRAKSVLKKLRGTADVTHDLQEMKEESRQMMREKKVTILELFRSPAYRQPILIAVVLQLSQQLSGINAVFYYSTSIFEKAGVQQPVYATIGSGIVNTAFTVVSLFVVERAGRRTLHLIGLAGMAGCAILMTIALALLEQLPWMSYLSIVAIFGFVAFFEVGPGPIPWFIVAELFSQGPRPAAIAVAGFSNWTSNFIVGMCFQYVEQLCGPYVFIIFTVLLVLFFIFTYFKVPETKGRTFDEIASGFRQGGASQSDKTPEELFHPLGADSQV

Question: Cc1cccc2nc(-c3ccc(-c4ccc(CN5CCN(c6ccncc6)CC5)cc4)cc3)[nH]c12 was tested. Which inhibition [1] did it give?
Answer: Its inhibition is 33.3%.

Question: What about the inhibition [2] of the same compound?
Answer: Its inhibition is 29.1%.

Question: And the inhibition [3]?
Answer: The inhibition was 13.4%.

Question: CN1CCN(c2cc(NC(=O)Nc3cccc(Cl)c3Cl)ccc2Cl)CC1 was tested. Which inhibition [1] did it give?
Answer: The inhibition was -2.56%.

Question: And the inhibition [2]?
Answer: The inhibition was -2.86%.

Question: And the inhibition [3]?
Answer: The inhibition was -2.68%.

Question: With CN(C)Cc1cccc(-c2ccc(NC(=O)c3ccc4c(=O)n(CC5CCCO5)cnc4c3)cc2)c1 (stereo unspecified) as the compound, how does the inhibition [1] read?
Answer: The inhibition was 38.5%.

Question: And the inhibition [2]?
Answer: The inhibition was 22.4%.

Question: What about the inhibition [3] of the same compound?
Answer: The inhibition was 14.5%.

Question: What does the source list for Cc1nc(N)nc(N)c1OCCCCCCOc1ccccc1?
Answer: inhibition [1]: 2.38%; inhibition [2]: 4.83%; inhibition [3]: -0.89%

Question: Which inhibition [1] does the source give for CC1(C)NC(N)=NC(=N)N1OCc1ccc2ccccc2c1CON1C(=N)N=C(N)NC1(C)C here?
Answer: Its inhibition is 3.58%.

Question: And the inhibition [2]?
Answer: Its inhibition is 2.14%.

Question: What about the inhibition [3] of the same compound?
Answer: The inhibition was 3.06%.

Question: For CN(C)Cc1ccc(CNC2CCN(Cc3ccccc3Cl)CC2)cc1, which inhibition [1] is on record?
Answer: The inhibition was 18.4%.

Question: And the inhibition [2]?
Answer: Its inhibition is 13.8%.

Question: What about the inhibition [3] of the same compound?
Answer: Its inhibition is 13.4%.

Question: How did the inhibition [1] turn out when CC(Oc1cccc(Cl)c1)C(=O)N1CCc2ccccc21 (stereo unspecified) was run?
Answer: The inhibition was -1.29%.

Question: And the inhibition [2]?
Answer: Its inhibition is -1.34%.

Question: What about the inhibition [3] of the same compound?
Answer: Its inhibition is -1.29%.
